Test results as given in PubChem BioAssay AID1347048 (National Center for Advancing Translational Sciences (NCATS), 2019).
About 1,200 (1.6%) of roughly 76,000 compounds were called active. Roughly 4% stayed inconclusive and do not appear here. The entries come from a sample that favours actives as a whole. Unmarked numbers belong to inactive results. The call rests on the fitted dose curve.

Biological target: Atrial natriuretic peptide receptor 1 (Homo sapiens) (UniProt P16066)
Test: Natriuretic polypeptide receptor (hNpr1) antagonism - Primary qHTS; further: nearly all actives have a fitted effect of over 60% in size
Conditions: HEK293 hNpr1 GloSensor cGMP, ANP-stimulated luminescence; series mostly up to 46.3 µM; activity change, negative = inhibition: at the top concentration
Description: Pruritus or itch, is an irritating skin sensation that creates a need to scratch, and ranges from mildly unpleasant and passing to acute and persistent sensations. […] Conventional treatments include topical anti-inflammatory agents, anti-histamines, and emollients, which are aimed at managing the itchy sensation and not the underlying disease. The treatment of pruritus remains a diagnostic and therapeutic challenge. Neurotransmission in the spinal cord from primary pruriceptors to second order neurons is a necessary step that eventually results in the sensation of itch. At this synapse, primary pruriceptors use the neuropeptide natriuretic polypeptide B (NppB) to activate its cognate receptor Natriuretic polypeptide receptor 1 (Npr1) on second order neurons. Inhibition of this step is a new potential strategy to inhibit acute and chronic itch. In order to identify small molecular compounds that can inhibit the Npr1 receptor we developed a high-throughput assay to probe inhibition of the receptor guanylate cyclase Npr1. The assay was designed taking advantage of Promega's GloSensor[TM] technology (Fan, F. et al. 2008). It involves the expression of a cyclic guanosine monophosphate (cGMP) biosensor, comprised of a firefly luciferase variant that was coupled to the cGMP binding domain of human phosphodiesterase 5A, and loading of cells with a cell-permeable luciferase substrate to monitor cGMP production by Npr1 in real time in live cells. In detail, we generated human embryonic kidney 293 cells stably expressing the human Npr1 and the cGMP GloSensor[TM] pGS-40F. Stimulating these cells with the Npr1 agonists human NppA or NppB, luciferase-induced light production could be detected in a dose-dependent manner. We also generated HEK293 cells stably expressing human Npr2 and pGS-40F and cells only expressing pGS-40F to conduct secondary counter screens. In these cells, NppC or sodium nitroprusside were used to stimulate Npr2 or soluble guanylate cyclase which is endogenously expressed in HEK293 cells, respectively. REFERENCE F. Fan, B. F. Binkowski, B. L. Butler, P. F. Stecha, M. K. Lewis, K. V. Wood, Novel genetically encoded biosensors using firefly luciferase. ACS Chem. Biol., 2008, 3: 346-351 .
PROTOCOL TABLES (as described by Inglese J, Shamu CE and Guy RK. 2007) SEQUENCE No. (e.g., 1, 2, 3, etc.); […] (e.g., Cells, Incubation, Reagent, etc.); VALUE and DESCRIPTION. GLOSENSOR PROTOCOL 1. Cells. Seed 1500 HEK293 cGMP-sensor cells expressing hNpr1 per well in 4uL into Greiner 1536-well white/solid bottom high base, tissue culture-treated plates. 2. Incubation. Incubate plated cells at 37C in 5% CO2, 95% RH overnight. 3. Reagent. Add 1uL per well GloSensor reagent from Promega (2% final concentration) or CO2 independent media vehicle control to respective columns of Greiner 1536-well plates. 4. Incubation. Incubate plated cells at room temperature for 2 h, protect from light. 5. Compounds. Library compounds and A-71915 control added at 23 nL per well, transferred by Pin Tool. 6. Incubation. Incubate plated cells for 30 min. at room temperature, protect from light. 7. Detector. GloSensor baseline pre-read luminescence measured using CCD-based camera (Viewlux). 8. Compound. Add 1uL of hNppA peptide to 0.1 nM final concentration to stimulate hNpr1 or CO2 independent media as vehicle control. 9. Incubation. Incubate treated cells at room temperature for 20 min., protect from light. 10. Detector. GloSensor post-hNppA luminescence measured using CCD-based camera (Viewlux). NOTES (numbers refer to Sequence numbers above) 1. HEK293 cells expressing hNpr1 and GIP/pGS-40F grown to 85-95% confluence (48-72 h) in T175 culture flasks (CO2 independent media supplemented with 10% FBS, 1% Pen/Strep antibiotics and 1 ug/mL puromycin). Trypsinize and harvest cells from T175 culture flasks and filter through 40 um cell strainer. Cells counted with Invitrogen Countess (30,000,000 - 50,000,000 cells/flask). […]
On the % scale 0 is the no-effect control and ±100 the full control effect; potency means the concentration at half of the fitted maximal effect.

Chain of Atrial natriuretic peptide receptor 1 (Homo sapiens) (P16066 whole entry, looked up): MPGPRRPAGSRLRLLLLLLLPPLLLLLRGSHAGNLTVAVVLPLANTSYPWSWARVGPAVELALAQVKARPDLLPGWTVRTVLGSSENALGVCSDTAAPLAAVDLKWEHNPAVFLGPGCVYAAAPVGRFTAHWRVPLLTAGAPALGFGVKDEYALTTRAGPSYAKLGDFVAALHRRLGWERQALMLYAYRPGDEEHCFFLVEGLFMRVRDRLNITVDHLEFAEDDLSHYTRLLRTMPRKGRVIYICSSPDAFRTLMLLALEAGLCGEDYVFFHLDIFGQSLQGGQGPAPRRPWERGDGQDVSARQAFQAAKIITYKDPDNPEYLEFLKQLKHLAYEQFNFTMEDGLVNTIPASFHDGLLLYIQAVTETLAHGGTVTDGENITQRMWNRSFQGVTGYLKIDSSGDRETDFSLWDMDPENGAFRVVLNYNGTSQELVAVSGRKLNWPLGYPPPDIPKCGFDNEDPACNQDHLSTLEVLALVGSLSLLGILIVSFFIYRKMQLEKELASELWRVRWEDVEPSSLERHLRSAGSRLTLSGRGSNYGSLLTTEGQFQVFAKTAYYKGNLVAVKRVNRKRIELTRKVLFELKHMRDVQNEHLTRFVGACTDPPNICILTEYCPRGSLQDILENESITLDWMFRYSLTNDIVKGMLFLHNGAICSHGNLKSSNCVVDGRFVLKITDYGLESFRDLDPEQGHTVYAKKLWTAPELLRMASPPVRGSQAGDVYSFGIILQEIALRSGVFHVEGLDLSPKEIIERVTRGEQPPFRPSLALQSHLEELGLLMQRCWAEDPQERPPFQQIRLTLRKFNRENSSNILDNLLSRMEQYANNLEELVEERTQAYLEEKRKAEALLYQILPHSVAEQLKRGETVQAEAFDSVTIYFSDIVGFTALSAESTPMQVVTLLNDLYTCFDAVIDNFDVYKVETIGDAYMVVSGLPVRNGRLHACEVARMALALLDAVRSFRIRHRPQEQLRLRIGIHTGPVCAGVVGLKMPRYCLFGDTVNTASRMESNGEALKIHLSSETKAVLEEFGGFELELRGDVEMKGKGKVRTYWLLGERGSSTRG

Compound	Potency	activity change, negative = inhibition
Cc1nc(CCNS(=O)(=O)c2ccc(Cl)cc2)no1	–	0%
COc1cc(OC)cc(C(=O)N2CCCC(n3cc(-c4nc(C(C)C)no4)nn3)C2)c1 (stereo unspecified)	–	-11.7%
COc1ccc(CNC(=O)c2cccc3c2CCN3C(=O)c2ccc(F)cc2)cc1OC	8.91 µM (active)	–
O=C(c1cccc(F)c1)N1CCCC(c2nccn2Cc2cscn2)C1 (stereo unspecified)	–	-4.15%
O=c1[nH]c(C2CCCN(Cc3ccccn3)C2)nn1-c1ccc(Cl)cc1 (stereo unspecified)	5.01 µM (active)	–
CCn1c(C2CCCNC2)nn(Cc2noc(-c3ccc(C)cc3)n2)c1=O (stereo unspecified)	–	3.51%
CC(=O)N1CCC(N2C[C@H](O)C[C@H]2C(=O)NC2CCCCC2)CC1	–	3.14%
CCc1noc(-c2cn(C3CCN(C(=O)c4cccc(OC)c4)C3)nn2)n1 (stereo unspecified)	–	-1.19%
NC(=O)C1CCCN(CC(=O)Nc2nc3ccccc3[nH]2)C1 (stereo unspecified)	–	7.47%
Cc1noc(C)c1-c1cc(-c2cncnc2)cn2cncc12	–	0.541% [at 70.6 µM]
O=C(c1ccc(F)cc1F)N1CCN(c2cc(-c3ccc(Cl)cc3)[nH]n2)CC1	14.1 µM (active)	–
O=C(Nc1ccccc1)c1nc2c(o1)CCN(Cc1cccc(Cl)c1)CC2	11.2 µM (active)	–
c1ccc(Nc2cnc3ccc(-n4ccnc4)nn23)cc1	–	-6.68% [at 70.6 µM]
CCOc1ccc(CN2CCC(N3CCCC(C(=O)NC4CC4)C3)CC2)cc1 (stereo unspecified)	–	-5.46%
COc1ccccc1-c1onc(C)c1C(=O)NCCC(c1ccccc1)c1ccccc1	–	-9.75%
Cc1nn(Cc2ccccc2)c(C)c1[C@@H]1C=C[C@@H](NC(=O)NC2CCCCC2)C1	–	-22.1% [at 70.6 µM]
COC(=O)c1c(NC(C)=O)c2cc(NC3CCCCCC3)cnc2n1CC1CCCO1 (stereo unspecified)	–	3.1%
Cc1ccc(-c2ncc(C(=O)Nc3ccccc3C)c(-c3ccncc3)n2)cc1	–	-5.03%
Cc1ccccc1-c1cn[nH]c1C1CCN(C(=O)CCCn2cnnn2)CC1	–	-12.2%
Cc1nn(-c2cccc(Br)c2)c(C)c1[C@@H]1C=C[C@@H](NS(=O)(=O)c2ccccc2)C1	–	-20.2%
COc1ccc(C(=O)N[C@H]2C[C@@H](c3nc(-c4ccc(OC)cc4)no3)N(C)C2)cc1	–	-3.43% [at 70.6 µM]

Compound	Potency	activity change, negative = inhibition
CC1Oc2ccc(NC(=O)c3ccc([N+](=O)[O-])cc3)cc2CN(Cc2ccccc2)C1=O (stereo unspecified)	–	-15.2%
O=C(NCC1CC1)c1nc2c(o1)CCN(Cc1cccc(F)c1F)CC2	22.4 µM (active)	–
CCC(=O)N1CCc2oc(C)c(C(=O)NCCN(C)C)c2C1	–	3.38%
COc1ccccc1C(=O)N1CCCC(n2cc(-c3nc(-c4ccccc4)no3)nn2)C1 (stereo unspecified)	4.47 µM (active)	–
CC1(C)C[C@H](NC(=O)c2ccc(C#N)cc2)[C@@]2(CCC(=O)NCCc3c[nH]c4ccccc34)CC[C@](C)(O)C[C@@H]12	–	1.06%
O=C(c1ccccn1)N1CC(Oc2ccc(-c3noc(C4CC4)n3)cc2)C1	14.1 µM (active)	–
O=C(c1nc2ccccc2[nH]1)N1CCNc2cnc(Nc3ccc(-n4ccnc4)cc3)nc2C1	–	-12.9%
O=c1c2c(n(Cc3ccccc3)n1-c1ccccc1)CN(Cc1ccn[nH]1)CC2	–	-0.367% [at 70.6 µM]
Cc1nn(-c2ccc(C(C)C)cc2)c(C)c1[C@@H]1C=C[C@@H](NC(=O)CC2(CC(=O)O)CCCC2)C1	–	-1.22%
Cc1nn(-c2cccc(Br)c2)c(C)c1[C@@H]1C=C[C@@H](NC(=O)CC2(CC(=O)O)CCCC2)C1	–	-0.402%
COc1cccc(CN2CCN(Cc3ncccc3C)CC2)c1O	–	-0.599%
CC(=O)N1CCC(NC[C@H]2O[C@H](Cc3cc(-c4cccc(O)c4)on3)CC[C@@H]2O)CC1	25.1 µM (active)	–
CC(C)(C)c1csc(NC(=O)c2ccc3c(c2)OCCN(C2CCC2)C3)n1	31.6 µM (active)	–
Cc1nc(-c2cn(C3CCCN(C(=O)c4cc(F)ccc4F)C3)nn2)no1 (stereo unspecified)	–	0%
O=C(c1cccc(F)c1)N1CCCC(CN2CCOCC2)CC1 (stereo unspecified)	–	4.23%
COCC(=O)N1CCCC(c2nc(-c3ccc(C)nn3)no2)C1 (stereo unspecified)	–	1.03%
O=C([C@H]1CCC[C@H](O)C1)N(CCC1=CCCCC1)Cc1ccccc1	–	0.789%
O=C1NCN(Cc2ccc(Cl)cc2)C12CCN(Cc1ccccc1)CC2	11.2 µM (active)	–
CN(C)Cc1nnc(C2CC(NC(=O)c3cn4cccnc4n3)C2)n1C (stereo unspecified)	–	9.29%
COc1ccccc1Nc1cnc2ccc(N(C)Cc3cccnc3)nn12	25.1 µM (active)	–
O[C@H]1CC[C@@H](Cc2cc(-c3ccccc3)on2)O[C@@H]1CNCc1ccccc1	–	-16.7% [at 70.6 µM]

Compound	Potency	activity change, negative = inhibition
C(=C\c1ccccc1)/CN1CCN(c2ncncn2)CC1	–	-30%
O=C(C1CCOCC1)N1CCOC[C@H](Oc2ccccc2)C1	–	6.7% [at 70.6 µM]
Cc1nn(Cc2ccccc2)c(C)c1[C@@H]1C=C[C@@H](NC(=O)NC(C)C)C1	–	-4.73% [at 70.6 µM]
O=c1[nH]nc2n1CCCC2	–	-17.4%
CC(C)(Oc1nn(CC2CCOCC2)c2ccccc12)C(=O)NCc1ccccc1	–	-5.28% [at 70.6 µM]
COc1ccccc1Nc1ncc2c(n1)CN(C(=O)COc1ccccc1)CCN2	–	-1.75% [at 70.6 µM]
COc1ccc(C(=O)N2CCCC(n3cc(-c4nc(C5CC5)no4)nn3)C2)cc1 (stereo unspecified)	–	2.3%
CCNc1cc(N2CCC(CCC(=O)N3CCc4ccccc4C3)CC2)ncn1	11.2 µM (active)	–
CC(Cn1cncn1)Nc1nc(-c2ccncc2)nc2c1cnn2C (stereo unspecified)	–	9.2%
COc1ccccc1-c1cc(-c2cn[nH]c2)c2cncn2c1	–	-9.24% [at 70.6 µM]
COc1ccc(NC(=O)N[C@@H]2C=C[C@@H](c3c(C)nn(-c4ccc(C(C)(C)C)cc4)c3C)C2)cc1	–	-18.6%
O=C(Cc1ccc(Cl)cc1)N1CCc2c(nc3cc[nH]n3c2=O)C1	–	1.92%
O=C(c1cccc(F)c1)N1CCC(CCOc2ccc(F)cc2)C1 (stereo unspecified)	–	-28.9%
O=C(NC[C@H]1O[C@H](Cc2cc(-c3ccccc3)on2)CC[C@@H]1O)C1CCC1	–	3.18% [at 70.6 µM]
COc1ccc(-c2noc(CC3CCN(C(=O)Cc4ccc(C)cc4)CC3)n2)cc1	15.8 µM (active)	–
COCc1ccc2c(c1)c(OC(C)(C)C(=O)N1CCN(C)CC1)nn2Cc1cccnc1	–	2.14% [at 70.6 µM]
O=C(c1ccccc1)N1CCOc2ccc(CN3CCc4ccccc4C3)cc2C1	–	-5.63%
Cc1c(C(=O)N2CCCn3nc(C(C)O)cc3C2)sc2nc[nH]c(=O)c12 (stereo unspecified)	–	-0.218%
CCCNc1ccc2nnc(C)n2n1	–	2.13%
